High-throughput results as filed in PubChem BioAssay.
The list is not random: actives were taken first. Their share in the collection is about 3.2%.
BRCA1 expr act: BRCA1 expression activation; Potency, µM (highest dose often 46.1 µM), for inactives: at the highest dose activation, actives largely listed as activators; hit rate 1.1% among 380,000; MCF7-BRCA1-FFLuc reporter, luminescence, 48 h; response scale: scaled: vehicle 0%, 10 µM genistein 100%; note: potency is the fitted concentration of half-maximal effect; nearly all actives have a fitted effect of over 80% in size
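MCF7-BRCA1-FFLuc cells, 2000/well in phenol-red-free MEM, attached 2 h then treated 48 h at 37 C. Luciferase luminescence read 15 min after reagent; normalized to genistein maximum activation (10microM) and DMSO, concentration-response fitted.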
A549 tox: kills or reduces viability of A549 cells in Nrf2 counter-screen; A549 ARE-Fluc cells, CellTiter-Fluor viability, 18-24 h; Potency, µM (titrated, usually from 46 µM), inactives show at the top dose activity change, negative = cytotoxicity, most hits filed as inhibitors; hit rate 0.16% among 390,000; AID 504648; note: potency is the fitted concentration of half-maximal effect; % is set by controls: 0 for no effect and ±100 for the full control effect
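A549 ARE_Fluc cells in 5% FBS OPTI-MEM were exposed to compounds in concentration-response for 18-24 h at 37 deg C. Viability was read by CellTiter-Fluor fluorescence (Ex 405/Em 525) after 30 min, before the luciferase read.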
Nrf2 inh: inhibitors of Nrf2 signaling. Potency, µM (top dose mostly 46 µM), for inactives: top-dose activity change, negative = inhibition, actives largely listed as inhibitors. hit rate 2.1% among 360,000. A549 ARE-Fluc reporter, luciferase luminescence, 18-24 h; note: potency is the fitted concentration of half-maximal effect; % is set by controls: 0 for no effect and ±100 for the full control effect; nearly all actives have a fitted effect of over 60% in size
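Nrf2 activity is the BugLite luminescence, read 15 min after reagent at room temperature, following CellTiter-Fluor cytotoxicity readout (30 min, 37C). Compound titrations were applied for 18-24 h to 5000 A549 ARE_Fluc cells/well in 5% FBS OPTI-MEM.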
IL2 activator: activates IL-2 in a cell-based reporter assay; IL-2 activation reporter assay, cell-based qHTS; stimulated with anti-CD3/CD4/CD28 beads; in transgenic mouse T cells; activation, % (series mostly up to about 46 µM); hit rate 0.065% among 360,000; AID 652025; in the data active = activation above about 50%; inconclusive = mostly about 30% to 49%; note: 0% is about no effect
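Unstimulated transgenic mouse T cells; 60-min compound exposure; bead-based TCR/CD4/CD28 stimulation; 18 h culture, 37 degrees C; dual fluorescence (EGFP, DsRed) plate cytometry.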
p53 reactivation: re-activators of mutant p53; H1299 p53-A138V BP100-luciferase reporter, luminescence, 24 h; Potency, µM (top dose mostly 92.2 µM), inactives show top-dose activity change, positive = activation, actives largely listed as activators; hit rate 0.063% among 320,000; AID 504706; note: potency is the fitted concentration of half-maximal effect; % of control where 0% means no effect; nearly all actives have a fitted effect of over 45% in size
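p53-null H1299 cells stably carrying temperature-sensitive p53-A138V and a BP100-luciferase reporter were pinned with compounds (4-point, 1:5 series) and held 24 hrs at 37 deg C. Luminescence was read 10 min after detection reagent.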
Nrf2 ARE act: Nrf2 pathway activation; AREc32 ARE-luciferase reporter (MCF7-derived line), luminescence, 24 h; Potency, µM (highest dose often 46.1 µM), for inactives: at the top dose activation, hits mostly activators; hit rate 0.31% among 410,000; note: potency is the fitted concentration of half-maximal effect; % of control where 0% means no effect; nearly all actives have a fitted effect of over 65% in size
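Luminescent ARE reporter assay in AREc32_Fluc cells: overnight plating at 37 deg C, 24 hr compound incubation, Steady-Glo added, 30 min RT before reading.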
The depositor's hits bear a star; ? = inconclusive; . = no result shown; [ ] = dose if it differs, or a comment. Unless noted, calls come from the whole dose curve; as a rule, active = well fitted curve in the direction sought with a large enough effect; inconclusive = small, poorly fitted or top-dose-only effect, or another doubt; inactive = no such curve, though single readings can be large; an effect the other way counts as inactive or inconclusive.

SMILES	BRCA1 expr act	A549 tox	Nrf2 inh	IL2 activator	p53 reactivation	Nrf2 ARE act
CCn1cnc2cc(NCc3ccccc3Cl)ccc21	?	0.7%	?	-4.6	10.6%	0.2%
C=CCSc1nccc(-c2cc(Cl)sc2Cl)n1	-36.0%	6.5%	4.5%	-3.8	-2.0%	10µM*
O=[S+]([O-])(c1c(F)cccc1F)N1CCN([S+](=O)([O-])c2csc3ccccc23)CC1	.	17.3%	-2.6%	.	.	.
CN(C)c1cccc(C(=O)N2CCC(c3ccncc3)CC2)c1	.	-2.3%	.	.	.	-1.2%
O=C(c1ccc(OCC2CCCO2)cc1)N1CCN(c2ccccc2)CC1 (centres undefined)	0.4%	-2.1%	-11.1%	-2.0	3.2%	0.5%
CSc1nnc(-c2ccccc2)c(-c2ccccc2)n1	-14.6%	-0.7%	0.7%	-4.4	-5.9%	0.5%
CC(C)c1ccc(CNc2ncccn2)cc1	11.2µM*	4.1%	?	0.7	-0.5%	3.2%
COC(=O)c1c(NC(=O)c2cc3ccccc3c(=O)o2)sc2c1CCCC2	-4.5%	-4.2%	13.1%	.	.	12.6µM*
CC(C)NC(=O)c1ccc(-n2c(-c3ccccc3)cc3c2CCCC3)cc1	.	12.5%	-2.0%	.	.	?
CC(C)Cc1nc(N2CCN(C(=O)c3ccco3)CC2)c(C#N)c2c1CCCC2	-37.3%	?	?	-4.0	7.6%	-0.7%
O=C1c2ccccc2S(=O)(=O)N1Cc1nc2ccccc2s1	-83.6%	-3.9%	13µM*	-0.3	-23.9%	-0.9%
Cc1cccc(-c2nnc(SCCC(=O)O)o2)c1	-66.7%	2.0%	1.46µM*	.	.	-3.9%
CC(C)=CCC/C(C)=C/CNC(=O)C[C@H]1C[C@H](C(=O)N(C(C)C)C(C)C)[C@@]2(C)c3[nH]c4cc(CCC(=O)N(C)C)ccc4c3CCN2C1=O	-68.4%	-23.8%	20.6µM*	-1.0	-7.7%	-1.0%
Cc1cc(C(=O)COC(=O)c2cc(Cl)ccc2N)c(C)n1Cc1ccco1	2.82µM*	-1.2%	?	0.1	?	3.0%
COc1ccc(C(=O)Nc2ccccc2C(N)=O)cc1	6.31µM*	-12.2%	.	-0.3	?	1.8%
Cc1ccc(OCCSc2nnc(-c3cccs3)o2)cc1Cl	.	15.6%	10.0%	.	.	3.9%
CC(C)OCCCN(Cc1ccco1)C(=O)c1cc2c(s1)-c1ccccc1OC2	-40.4%	6.6%	16.4µM*	.	.	-0.1%
Cc1ccc(CN(Cc2cccn2-c2nnc(N3CCCC3=O)s2)C(=O)Nc2ccc(F)cc2)cc1	.	0.7%	0.9%	.	.	2.2%
CCOc1ccc(Oc2ccccc2NS(=O)(=O)c2ccc(CCC(=O)O)cc2)cc1	7.1%	-13.7%	10.3µM*	0.3	4.3%	-0.9%
Cc1ccc(NS(=O)(=O)c2cc3c(cc2F)NC(=O)CC3)cc1Cl	.	-16.8%	?	.	.	.
CCc1nnc(NC(=O)c2ccncc2)s1	44.6%	-6.8%	9.6%	-1.3	1.9%	-0.3%
COC(=O)c1cc(C)nc2c1C(=O)C(=O)C=C2N1CCOCC1	-99.2%	?	16.4µM*	-4.1	.	-4.3%
COc1ccc(C(=O)Nc2cc3c4c(c2)CC(=O)N4CCC3)c(OC)c1	3.98µM*	5.1%	?	-1.0	9.4%	4.8%
Cn1c(C(=O)NCCc2ccccc2)cc2c(=O)n3ccccc3nc21	.	-12.0%	11.5%	.	.	-0.2%
O=C(CCN=C1NS(=O)(=O)c2ccccc21)NCc1ccccc1F	26.7%	-2.2%	17.0%	-0.1	1.0%	0.5%
SMILES	BRCA1 expr act	A549 tox	Nrf2 inh	IL2 activator	p53 reactivation	Nrf2 ARE act
CC1=CC(C)(C)Nc2ccc(OC(=O)C(C)N3C(=O)c4ccccc4C3=O)cc21 (centres undefined)	-73.2%	1.5%	25.9µM*	14.6	-21.1%	-1.3%
Cc1nc(N2CCN(Cc3ccccc3)CC2)nc2c1C(=O)CC(c1ccco1)C2 (centres undefined)	-36.1%	-4.1%	?	-3.3	6.3%	-0.5%
CC1=C(C(=O)OCC2CCCO2)C(c2ccccc2OC(C)C)C2=C(CC(c3ccco3)CC2=O)N1 (centres undefined)	-10.0%	7.0%	6.9%	-1.4	4.4%	-0.3%
CCN(Cc1ccccc1)C(=O)c1sc2nc3n(c(=O)c2c1C)CCCC3	.	-13.2%	23.1µM*	.	.	-0.1%
O=C(CCCc1ccccc1)NC12CC3CC(CC(C3)C1)C2	2.82µM*	9.6%	?	-1.2	.	5.4%
O=C(OCC1OC2C(Oc3nc(=O)ccn32)C1O)c1ccccc1 (centres undefined)	-0.5%	5.8%	0.6%	2.6	-18.8%	-0.4%
COc1ccc(OC)c(/C=C/c2sc3ccccc3[n+]2C)c1	-55.9%	.	.	.	.	.
COc1cccc(C(=O)Nc2ccc(N3CCN(C(=O)c4cccs4)CC3)cc2)c1	-78.6%	?	20.6µM*	-2.2	-3.2%	-0.6%
CCc1cc(=O)oc2cc(OCC(=O)N3CCc4ccccc43)ccc12	.	.	.	.	3.2%	.
CCN(CC)c1ccc(/C=N/Nc2nn[nH]n2)cc1	-7.9%	2.4%	10.3%	1.8	-7.4%	-0.7%
Cc1noc(C)c1COc1ccc(C(=O)N2CCN(c3cccc(Cl)c3)CC2)cc1	-11.1%	-4.9%	23.1µM*	-0.8	-10.8%	-0.4%
CC(=O)c1cccc(NC(=O)c2ccc(CN3CCc4ccccc4C3)cc2)c1	3.3%	5.1%	-18.7%	-0.8	.	4.0%
COc1ccc(-n2c(C)cc(C(=O)NC3CCCCC3)c2C)cc1	?	-8.3%	?	-0.1	?	17.8µM*
O=C(Cc1cccs1)Nc1ccc(Cl)c(S(=O)(=O)N2CCOCC2)c1	-51.7%	-6.9%	16.4µM*	-6.0	-4.9%	0.8%
O=C(O)CCc1ccc(S(=O)(=O)Nc2ccc(OCc3ccccc3)cc2)cc1	7.2%	-9.8%	-10.3%	-0.4	1.0%	-0.1%
Cc1ccc(NC(=O)c2ccc3c(c2)CCC(=O)N3)cc1C	.	1.5%	4.8%	.	.	.
CCc1cccc(CC)c1NC(=O)CCS(=O)(=O)c1ccc(Br)s1	.	2.3%	14.8%	.	.	2.9%
Cc1ccc(NC(CC(=O)c2ccccc2)C(=O)O)cc1Cl (centres undefined)	26.8%	-0.3%	?	-2.4	?	17.8µM*
Clc1cc2cccnc2c2ncccc12	-71.4%	-5.7%	-4.8%	0.6	?	3.7%
Cc1ccc(-n2nnnc2C2CCN(S(=O)(=O)c3ccc(OC(F)(F)F)cc3)CC2)cc1	.	0.7%	6.4%	.	.	0.1%
COc1ccc(Nc2oc(-c3ccc(COc4cccc(C)c4)o3)nc2C#N)cc1	.	-13.4%	-0.3%	.	.	5.1%
O=C(CSc1nnc(NC(=O)NC2CCCCC2)s1)Nc1ccccc1F	.	1.3%	.	.	.	3.8%
Nc1nc2sc3c(c2c(=O)s1)CCCC3	11.2µM*	-10.9%	12.8%	-2.0	16.7%	3.3%
COc1cc(/C=C/c2ccnc3ccccc23)ccc1N(C)C	11.2%	.	.	.	.	.
